Results reported in PMC4081100, “A DNA-binding-site landscape and regulatory network analysis for NAC transcription factors in Arabidopsis thaliana”.

Key:
Test in all cases: universal protein binding microarray (PBM); transcription factors of Arabidopsis thaliana; high values mean tight binding
[1] = biological target: T1, GST-ANAC092(1-176) (Arabidopsis thaliana, UniProt Q9FKA0 1-176); settings: protein: recombinant; tags: GST; chain copies: 2; dsDNA, one strand shown
T1 sequence: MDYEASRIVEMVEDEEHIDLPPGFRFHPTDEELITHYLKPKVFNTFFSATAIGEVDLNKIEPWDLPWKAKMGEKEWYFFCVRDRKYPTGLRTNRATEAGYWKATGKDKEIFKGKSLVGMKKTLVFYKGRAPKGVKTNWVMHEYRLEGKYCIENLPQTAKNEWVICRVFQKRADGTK
How it was run: (§1)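 GST-tagged proteins (NAC-domain, full-length or DNA-binding-domain) were induced in cells, with zinc acetate supplied for zinc-finger proteins, then purified on glutathione–Sepharose 4B. Each was tested in duplicate at 200 to 500 nM final on custom all-10-mer Agilent 4 × 180K arrays rendered double-stranded by primer extension. The binding value is the normalised enrichment score (E-score) across gapped and ungapped 8-mers.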

[2] = biological target: GST-NTL6(1-168) (Arabidopsis thaliana, UniProt Q9SCK6 1-168); settings: protein: recombinant; tags: GST; chain copies: 2; dsDNA, one strand shown
How it was run: as §1

[3] = biological target: T2, GST-ANAC019 NAC domain (Arabidopsis thaliana, UniProt Q9C932 14-162); settings: protein: recombinant; tags: GST; chain copies: 2; dsDNA, one strand shown
T2 sequence: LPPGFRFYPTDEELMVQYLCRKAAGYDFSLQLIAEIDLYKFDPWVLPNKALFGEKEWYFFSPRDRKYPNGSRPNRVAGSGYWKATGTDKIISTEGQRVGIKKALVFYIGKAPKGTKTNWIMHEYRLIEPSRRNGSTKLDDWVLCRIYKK
How it was run: as §1

[4] = biological target: T3, GST-ATAF1 NAC domain (Arabidopsis thaliana, UniProt Q39013 7-158); settings: protein: recombinant; tags: GST; chain copies: 2; dsDNA, one strand shown
T3 sequence: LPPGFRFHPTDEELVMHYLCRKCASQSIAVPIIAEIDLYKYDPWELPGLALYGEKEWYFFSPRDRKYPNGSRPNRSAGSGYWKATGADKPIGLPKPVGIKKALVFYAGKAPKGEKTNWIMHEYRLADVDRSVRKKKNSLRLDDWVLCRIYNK
How it was run: as §1

[5] = biological target: T4, GST-NAP(1-166) (Arabidopsis thaliana, UniProt O49255 1-166); settings: protein: recombinant; tags: GST; chain copies: 2; dsDNA, one strand shown
T4 sequence: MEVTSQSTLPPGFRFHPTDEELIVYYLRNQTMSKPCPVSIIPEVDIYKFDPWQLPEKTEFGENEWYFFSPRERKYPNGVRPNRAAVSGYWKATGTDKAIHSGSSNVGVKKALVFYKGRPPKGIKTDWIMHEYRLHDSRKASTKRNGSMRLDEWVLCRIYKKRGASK
How it was run: as §1

[6] = biological target: T5, GST-NST2(1-184) (Arabidopsis thaliana, UniProt Q9M274 1-184); settings: protein: recombinant; tags: GST; chain copies: 2; dsDNA, one strand shown
T5 sequence: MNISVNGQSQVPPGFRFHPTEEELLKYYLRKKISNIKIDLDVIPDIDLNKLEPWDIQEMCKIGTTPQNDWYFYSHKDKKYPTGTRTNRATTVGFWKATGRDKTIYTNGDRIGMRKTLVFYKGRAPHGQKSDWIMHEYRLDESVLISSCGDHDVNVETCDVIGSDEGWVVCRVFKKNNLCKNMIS
How it was run: as §1

[7] = biological target: T6, GST-VND3 NAC domain (Arabidopsis thaliana, UniProt Q9FH59 12-162); settings: protein: recombinant; tags: GST; chain copies: 2; dsDNA, one strand shown
T6 sequence: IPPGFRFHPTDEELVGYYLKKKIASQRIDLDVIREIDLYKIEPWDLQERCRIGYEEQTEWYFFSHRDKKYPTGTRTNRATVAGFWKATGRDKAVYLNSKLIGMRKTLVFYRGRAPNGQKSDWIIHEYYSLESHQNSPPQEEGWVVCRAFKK
How it was run: as §1

[8] = biological target: T7, GST-VND7 NAC domain (Arabidopsis thaliana, UniProt Q9C8W9 9-158); settings: protein: recombinant; tags: GST; chain copies: 2; dsDNA, one strand shown
T7 sequence: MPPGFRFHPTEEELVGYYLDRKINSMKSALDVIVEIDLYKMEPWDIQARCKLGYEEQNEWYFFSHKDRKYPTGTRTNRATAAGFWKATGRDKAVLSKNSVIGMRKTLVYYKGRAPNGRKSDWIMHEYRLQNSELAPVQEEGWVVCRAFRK
How it was run: as §1

[9] = biological target: GST-WRKY1(266-371) (Arabidopsis thaliana, UniProt Q9SI37 266-371); settings: protein: recombinant; tags: GST; dsDNA, one strand shown
How it was run: as §1

[10] = biological target: T8, GST-ANAC092(1-285) full length (Arabidopsis thaliana, UniProt Q9FKA0 1-285); settings: protein: recombinant; tags: GST; chain copies: 2; dsDNA, one strand shown
T8 sequence: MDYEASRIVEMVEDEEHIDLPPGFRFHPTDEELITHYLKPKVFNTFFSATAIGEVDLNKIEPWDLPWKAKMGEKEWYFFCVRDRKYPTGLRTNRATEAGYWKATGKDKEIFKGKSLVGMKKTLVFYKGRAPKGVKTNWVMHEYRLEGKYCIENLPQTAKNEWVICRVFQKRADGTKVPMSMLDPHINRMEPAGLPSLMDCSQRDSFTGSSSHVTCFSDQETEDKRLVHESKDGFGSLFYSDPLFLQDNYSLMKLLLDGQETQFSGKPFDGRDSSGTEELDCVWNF
How it was run: as §1

[11] = biological target: T9, GST-SND1(1-203) (Arabidopsis thaliana, UniProt Q9LPI7 1-203); settings: protein: recombinant; tags: GST; chain copies: 2; dsDNA, one strand shown
T9 sequence: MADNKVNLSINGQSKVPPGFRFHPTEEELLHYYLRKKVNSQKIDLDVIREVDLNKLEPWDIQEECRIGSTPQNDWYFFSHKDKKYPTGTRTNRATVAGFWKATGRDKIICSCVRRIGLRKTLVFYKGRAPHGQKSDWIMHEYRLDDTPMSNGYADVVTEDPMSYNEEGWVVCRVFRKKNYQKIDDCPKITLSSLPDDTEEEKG
How it was run: as §1

[12] = biological target: T10, GST-ANAC055(1-171) (Arabidopsis thaliana, UniProt Q9LDY8 1-171); settings: protein: recombinant; tags: GST; chain copies: 2; dsDNA, one strand shown
T10 sequence: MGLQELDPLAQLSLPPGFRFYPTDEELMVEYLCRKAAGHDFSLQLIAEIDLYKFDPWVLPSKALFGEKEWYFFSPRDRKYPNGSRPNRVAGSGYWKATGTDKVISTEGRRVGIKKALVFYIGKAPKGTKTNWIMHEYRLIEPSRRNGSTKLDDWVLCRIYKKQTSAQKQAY
How it was run: as §1

[13] = biological target: T11, GST-NTL8 NAC domain (Arabidopsis thaliana, UniProt Q9XIN7 14-156); settings: protein: recombinant; tags: GST; chain copies: 2; dsDNA, one strand shown
T11 sequence: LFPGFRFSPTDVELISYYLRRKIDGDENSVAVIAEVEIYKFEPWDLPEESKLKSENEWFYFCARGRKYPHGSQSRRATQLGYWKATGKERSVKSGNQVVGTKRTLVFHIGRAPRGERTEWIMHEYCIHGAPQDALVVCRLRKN
How it was run: as §1

Chain of GST-WRKY1(266-371) (Q9SI37 266-371): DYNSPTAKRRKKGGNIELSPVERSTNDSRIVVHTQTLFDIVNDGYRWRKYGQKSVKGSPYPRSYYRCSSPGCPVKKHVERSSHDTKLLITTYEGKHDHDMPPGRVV
Chain of GST-NTL6(1-168) (Q9SCK6 1-168): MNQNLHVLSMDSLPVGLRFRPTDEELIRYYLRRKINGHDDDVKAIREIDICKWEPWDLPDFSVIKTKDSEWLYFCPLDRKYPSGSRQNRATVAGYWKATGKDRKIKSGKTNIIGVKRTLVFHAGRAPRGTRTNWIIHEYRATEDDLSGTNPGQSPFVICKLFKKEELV

What does the source list for AAGTCAAA?
binding signal [1]: 0.0569 E-score; binding signal [2]: 0.135 E-score; binding signal [3]: 0.084 E-score; binding signal [4]: 0.16 E-score; binding signal [5]: 0.102 E-score; binding signal [6]: 0.0885 E-score; binding signal [7]: 0.0889 E-score; binding signal [8]: 0.106 E-score; binding signal [9]: 0.488 E-score

With CTACGCGA as the sequence, how does the binding signal [10] read?
The binding signal was 0.177 E-score.

What about the binding signal [6] of the same sequence?
Its binding signal is 0.0539 E-score.

What about the binding signal [11] of the same sequence?
The binding signal was 0.417 E-score.

What does the source list for ACAGTCAA?
binding signal [1]: 0.141 E-score; binding signal [12]: 0.0601 E-score; binding signal [4]: 0.081 E-score; binding signal [10]: 0.0848 E-score; binding signal [5]: 0.0868 E-score; binding signal [13]: 0.164 E-score; binding signal [7]: 0.0711 E-score; binding signal [8]: 0.0752 E-score; binding signal [9]: 0.477 E-score

What does the source list for TACGCGAA?
binding signal [1]: 0.268 E-score; binding signal [12]: 0.0984 E-score; binding signal [4]: 0.119 E-score; binding signal [10]: 0.368 E-score; binding signal [5]: 0.0761 E-score; binding signal [6]: 0.185 E-score; binding signal [11]: 0.416 E-score

With TGAGGAAA as the sequence, how does the binding signal [1] read?
The binding signal was 0.0937 E-score.

And the binding signal [2]?
Its binding signal is 0.106 E-score.

What about the binding signal [6] of the same sequence?
The binding signal was 0.105 E-score.

What about the binding signal [13] of the same sequence?
Its binding signal is 0.429 E-score.

What about the binding signal [11] of the same sequence?
Its binding signal is 0.172 E-score.

With ACTCAACC as the sequence, how does the binding signal [1] read?
The binding signal was 0.366 E-score.

What about the binding signal [12] of the same sequence?
The binding signal was 0.0786 E-score.

What about the binding signal [4] of the same sequence?
Its binding signal is 0.117 E-score.

And the binding signal [10]?
The binding signal was 0.408 E-score.

And the binding signal [6]?
The binding signal was 0.221 E-score.

What about the binding signal [11] of the same sequence?
Its binding signal is 0.381 E-score.

How did the binding signal [1] turn out when CTTGACCA was run?
The binding signal was 0.0818 E-score.

What about the binding signal [3] of the same sequence?
Its binding signal is 0.0734 E-score.

What about the binding signal [12] of the same sequence?
The binding signal was 0.104 E-score.

And the binding signal [4]?
The binding signal was 0.145 E-score.

What about the binding signal [6] of the same sequence?
The binding signal was 0.1 E-score.

What about the binding signal [7] of the same sequence?
The binding signal was 0.119 E-score.

What about the binding signal [9] of the same sequence?
Its binding signal is 0.484 E-score.

What does the source list for ATTGGTCA?
binding signal [1]: 0.0884 E-score; binding signal [10]: 0.105 E-score; binding signal [7]: 0.0748 E-score; binding signal [9]: 0.454 E-score

AATAGTCA was tested. Which binding signal [12] did it give?
Its binding signal is 0.0507 E-score.

What about the binding signal [4] of the same sequence?
Its binding signal is 0.061 E-score.

What about the binding signal [10] of the same sequence?
The binding signal was 0.113 E-score.

And the binding signal [6]?
The binding signal was 0.0657 E-score.

And the binding signal [7]?
Its binding signal is 0.178 E-score.

What about the binding signal [8] of the same sequence?
The binding signal was 0.143 E-score.

And the binding signal [9]?
The binding signal was 0.413 E-score.

How did the binding signal [2] turn out when GTCAAATA was run?
Its binding signal is 0.0593 E-score.

What about the binding signal [12] of the same sequence?
The binding signal was 0.0664 E-score.

What about the binding signal [4] of the same sequence?
Its binding signal is 0.141 E-score.

What about the binding signal [5] of the same sequence?
The binding signal was 0.0873 E-score.

What about the binding signal [7] of the same sequence?
The binding signal was 0.0795 E-score.

And the binding signal [8]?
Its binding signal is 0.139 E-score.

And the binding signal [9]?
Its binding signal is 0.461 E-score.

With GTCAATCA as the sequence, how does the binding signal [3] read?
The binding signal was 0.0668 E-score.

And the binding signal [12]?
The binding signal was 0.0807 E-score.

And the binding signal [10]?
Its binding signal is 0.169 E-score.

And the binding signal [6]?
The binding signal was 0.0647 E-score.

What about the binding signal [13] of the same sequence?
The binding signal was 0.0888 E-score.

And the binding signal [7]?
The binding signal was 0.132 E-score.

And the binding signal [8]?
Its binding signal is 0.114 E-score.

What about the binding signal [9] of the same sequence?
Its binding signal is 0.435 E-score.

What does the source list for CATGGTCA?
binding signal [7]: 0.0588 E-score; binding signal [9]: 0.443 E-score

For ACACGGTA, which binding signal [1] is on record?
The binding signal was 0.437 E-score.

What about the binding signal [3] of the same sequence?
Its binding signal is 0.286 E-score.

And the binding signal [12]?
The binding signal was 0.265 E-score.

What about the binding signal [4] of the same sequence?
The binding signal was 0.21 E-score.

What about the binding signal [10] of the same sequence?
Its binding signal is 0.443 E-score.

What about the binding signal [5] of the same sequence?
Its binding signal is 0.234 E-score.

And the binding signal [6]?
Its binding signal is 0.202 E-score.

What about the binding signal [7] of the same sequence?
The binding signal was 0.227 E-score.

And the binding signal [8]?
Its binding signal is 0.123 E-score.

How did the binding signal [12] turn out when GTTGACAA was run?
Its binding signal is 0.127 E-score.

And the binding signal [4]?
Its binding signal is 0.195 E-score.

And the binding signal [10]?
Its binding signal is 0.055 E-score.

What about the binding signal [5] of the same sequence?
The binding signal was 0.116 E-score.

And the binding signal [7]?
The binding signal was 0.0521 E-score.

And the binding signal [8]?
Its binding signal is 0.0726 E-score.

What about the binding signal [9] of the same sequence?
The binding signal was 0.446 E-score.

With AGAGGGAA as the sequence, how does the binding signal [1] read?
The binding signal was 0.114 E-score.

What about the binding signal [2] of the same sequence?
Its binding signal is 0.178 E-score.

And the binding signal [12]?
Its binding signal is 0.0527 E-score.

What about the binding signal [4] of the same sequence?
Its binding signal is 0.0736 E-score.

What about the binding signal [5] of the same sequence?
The binding signal was 0.111 E-score.

And the binding signal [13]?
The binding signal was 0.447 E-score.

What about the binding signal [7] of the same sequence?
Its binding signal is 0.0709 E-score.

What about the binding signal [8] of the same sequence?
Its binding signal is 0.0972 E-score.
